Experimental data reported in ChEMBL document CHEMBL3988442, “University of Dundee, Small-Polar-MMV Screening Library” (2021).
For part of these data: Potency and affinity values are given separately.

Legend:
Design in all cases: scale not given: direction of the effect not stated beside the values
[1] = target: Protein translocase subunit SecA (Escherichia coli (strain K12)) (UniProt P10408); assay: Assay to Identify E. coli SecA ATPase Inhibitors; format: functional; conditions: 30 µM
[2] = target: T1, Ubiquitin-activating enzyme e1, putative (Leishmania donovani (strain BPK282A1)) (UniProt E9BSI1); assay: Leishmania donovani Ubiquitin Activating Enzyme (LdE1); format: functional; conditions: 30 µM
T1 sequence (whole entry): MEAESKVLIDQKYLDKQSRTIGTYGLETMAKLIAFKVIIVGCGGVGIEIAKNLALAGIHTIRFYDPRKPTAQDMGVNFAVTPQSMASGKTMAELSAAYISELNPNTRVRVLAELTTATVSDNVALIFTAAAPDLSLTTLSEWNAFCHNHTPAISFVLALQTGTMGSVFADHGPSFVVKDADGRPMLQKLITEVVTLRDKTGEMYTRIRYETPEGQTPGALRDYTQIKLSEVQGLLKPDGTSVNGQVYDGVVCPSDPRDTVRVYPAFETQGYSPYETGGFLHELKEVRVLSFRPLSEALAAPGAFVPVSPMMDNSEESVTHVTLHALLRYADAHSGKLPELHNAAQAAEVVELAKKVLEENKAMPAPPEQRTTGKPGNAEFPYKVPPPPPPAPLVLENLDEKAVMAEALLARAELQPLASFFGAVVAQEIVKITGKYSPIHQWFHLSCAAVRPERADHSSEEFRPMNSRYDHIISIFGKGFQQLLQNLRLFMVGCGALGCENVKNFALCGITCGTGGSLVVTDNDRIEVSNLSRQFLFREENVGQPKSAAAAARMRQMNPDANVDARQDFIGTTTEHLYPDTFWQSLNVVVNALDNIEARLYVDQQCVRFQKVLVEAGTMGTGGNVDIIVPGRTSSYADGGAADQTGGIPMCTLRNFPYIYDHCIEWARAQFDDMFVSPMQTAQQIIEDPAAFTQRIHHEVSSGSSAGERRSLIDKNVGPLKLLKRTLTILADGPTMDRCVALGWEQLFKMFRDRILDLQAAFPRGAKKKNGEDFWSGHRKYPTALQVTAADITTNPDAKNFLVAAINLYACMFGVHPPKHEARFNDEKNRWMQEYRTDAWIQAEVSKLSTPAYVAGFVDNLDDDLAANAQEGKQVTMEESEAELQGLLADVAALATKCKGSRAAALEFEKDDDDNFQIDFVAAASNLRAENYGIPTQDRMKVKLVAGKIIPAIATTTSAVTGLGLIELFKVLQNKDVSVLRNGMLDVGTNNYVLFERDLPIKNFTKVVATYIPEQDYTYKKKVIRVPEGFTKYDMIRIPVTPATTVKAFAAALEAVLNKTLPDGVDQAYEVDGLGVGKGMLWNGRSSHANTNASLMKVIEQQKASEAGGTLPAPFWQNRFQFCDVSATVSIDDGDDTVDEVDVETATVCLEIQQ

[3] = target: Sialic acid-binding Ig-like lectin 9 (Homo sapiens) (UniProt Q9Y336); assay: Hs-Siglec9 ALPHAscreen SOP 20170721; conditions: 10 µM
Trypanosoma cruzi = assay: Trypanosoma cruzi phosphomannomutase and mannose-1-phosphate guanylyltransferase assay; format: functional; conditions: 10 µM
[4] = target: T2, Arginase-2, mitochondrial (Homo sapiens) (UniProt P78540); assay: in vitro enzyme assay to detect the production of urea directly proportional to the activity of Arginase II; format: functional; conditions: 33.3 µM; note: in the data most compounds retested in dose-response had high values
T2 sequence (whole entry): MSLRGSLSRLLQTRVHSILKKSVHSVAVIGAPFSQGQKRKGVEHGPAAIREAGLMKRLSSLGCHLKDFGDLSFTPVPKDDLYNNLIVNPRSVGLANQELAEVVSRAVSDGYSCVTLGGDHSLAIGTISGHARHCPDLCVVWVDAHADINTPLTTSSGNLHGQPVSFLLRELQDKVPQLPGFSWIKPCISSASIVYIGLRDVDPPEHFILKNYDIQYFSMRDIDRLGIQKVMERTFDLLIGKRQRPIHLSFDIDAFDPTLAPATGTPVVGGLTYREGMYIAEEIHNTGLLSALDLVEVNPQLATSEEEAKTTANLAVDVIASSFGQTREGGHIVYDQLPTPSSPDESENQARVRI

[5] = target: T3, Proteasome subunit beta (Trypanosoma cruzi) (UniProt O96673); assay: Trypanosoma cruzi proteasome chymotrypsin-like activity (TcProtChymo) assay.; note: in the data most compounds retested in dose-response had high values; format: functional; conditions: 9.37 µM
T3 sequence (whole entry): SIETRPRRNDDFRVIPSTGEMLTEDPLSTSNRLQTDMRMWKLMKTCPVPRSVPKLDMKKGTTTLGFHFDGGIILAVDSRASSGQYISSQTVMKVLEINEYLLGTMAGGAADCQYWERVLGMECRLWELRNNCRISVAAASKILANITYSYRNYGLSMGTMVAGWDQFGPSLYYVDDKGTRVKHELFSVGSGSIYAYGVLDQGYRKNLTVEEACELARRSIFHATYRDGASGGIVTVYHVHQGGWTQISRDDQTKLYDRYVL

Homo sapiens = organism: Homo sapiens; assay: To identify inhibition of the IFN signalling (Jak-Stat) pathway via expression of an eGFP reporter gene under the control of an IFN-stimulated response element (ISRE) containing MxA promoter.; format: functional; conditions: 30 µM
[6] = target: T4, Tyrosyl-tRNA synthetase, putative (Trypanosoma cruzi (strain CL Brener)) (UniProt Q4DSP6); assay: Trypanosoma cruzi tyrosyl tRNA synthetase (TcYRS) _High Tyrosine SOP; format: functional; conditions: 30 µM; note: in the data most compounds retested in dose-response had high values
T4 sequence (whole entry): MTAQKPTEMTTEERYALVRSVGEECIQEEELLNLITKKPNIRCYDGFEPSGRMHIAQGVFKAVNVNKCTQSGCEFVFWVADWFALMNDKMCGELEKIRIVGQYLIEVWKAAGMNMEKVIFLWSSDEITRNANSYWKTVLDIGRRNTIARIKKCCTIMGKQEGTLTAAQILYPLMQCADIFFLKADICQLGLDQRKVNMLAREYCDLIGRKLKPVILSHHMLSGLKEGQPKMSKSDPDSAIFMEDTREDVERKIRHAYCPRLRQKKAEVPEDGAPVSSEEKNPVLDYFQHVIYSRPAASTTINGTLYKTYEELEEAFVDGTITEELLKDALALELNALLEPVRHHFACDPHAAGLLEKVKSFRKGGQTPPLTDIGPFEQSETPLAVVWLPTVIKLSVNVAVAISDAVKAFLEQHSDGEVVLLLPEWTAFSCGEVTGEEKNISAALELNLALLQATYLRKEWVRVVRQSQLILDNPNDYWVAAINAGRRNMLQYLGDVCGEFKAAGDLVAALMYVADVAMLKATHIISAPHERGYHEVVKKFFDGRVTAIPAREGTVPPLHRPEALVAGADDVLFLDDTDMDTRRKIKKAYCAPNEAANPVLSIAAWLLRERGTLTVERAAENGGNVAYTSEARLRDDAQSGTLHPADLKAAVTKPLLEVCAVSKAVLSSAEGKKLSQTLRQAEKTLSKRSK

[7] = target: T4, Tyrosyl-tRNA synthetase, putative (Trypanosoma cruzi (strain CL Brener)); assay: Trypanosoma cruzi tyrosyl tRNA synthetase (TcYRS) SOP; format: functional; conditions: 30 µM
[8] = target: Chromo domain-containing protein 1 (Saccharomyces cerevisiae (strain ATCC 204508 / S288c) (Baker's yeast)) (UniProt P32657); assay: ScCHD-1 Enzyme Inhibition Assay; format: functional; conditions: 30 µM; note: in the data most compounds retested in dose-response had high values
Sequence of Chromo domain-containing protein 1 (Saccharomyces cerevisiae (strain ATCC 204508 / S288c) (Baker's yeast)) (P32657 whole entry, the tested form may be a part): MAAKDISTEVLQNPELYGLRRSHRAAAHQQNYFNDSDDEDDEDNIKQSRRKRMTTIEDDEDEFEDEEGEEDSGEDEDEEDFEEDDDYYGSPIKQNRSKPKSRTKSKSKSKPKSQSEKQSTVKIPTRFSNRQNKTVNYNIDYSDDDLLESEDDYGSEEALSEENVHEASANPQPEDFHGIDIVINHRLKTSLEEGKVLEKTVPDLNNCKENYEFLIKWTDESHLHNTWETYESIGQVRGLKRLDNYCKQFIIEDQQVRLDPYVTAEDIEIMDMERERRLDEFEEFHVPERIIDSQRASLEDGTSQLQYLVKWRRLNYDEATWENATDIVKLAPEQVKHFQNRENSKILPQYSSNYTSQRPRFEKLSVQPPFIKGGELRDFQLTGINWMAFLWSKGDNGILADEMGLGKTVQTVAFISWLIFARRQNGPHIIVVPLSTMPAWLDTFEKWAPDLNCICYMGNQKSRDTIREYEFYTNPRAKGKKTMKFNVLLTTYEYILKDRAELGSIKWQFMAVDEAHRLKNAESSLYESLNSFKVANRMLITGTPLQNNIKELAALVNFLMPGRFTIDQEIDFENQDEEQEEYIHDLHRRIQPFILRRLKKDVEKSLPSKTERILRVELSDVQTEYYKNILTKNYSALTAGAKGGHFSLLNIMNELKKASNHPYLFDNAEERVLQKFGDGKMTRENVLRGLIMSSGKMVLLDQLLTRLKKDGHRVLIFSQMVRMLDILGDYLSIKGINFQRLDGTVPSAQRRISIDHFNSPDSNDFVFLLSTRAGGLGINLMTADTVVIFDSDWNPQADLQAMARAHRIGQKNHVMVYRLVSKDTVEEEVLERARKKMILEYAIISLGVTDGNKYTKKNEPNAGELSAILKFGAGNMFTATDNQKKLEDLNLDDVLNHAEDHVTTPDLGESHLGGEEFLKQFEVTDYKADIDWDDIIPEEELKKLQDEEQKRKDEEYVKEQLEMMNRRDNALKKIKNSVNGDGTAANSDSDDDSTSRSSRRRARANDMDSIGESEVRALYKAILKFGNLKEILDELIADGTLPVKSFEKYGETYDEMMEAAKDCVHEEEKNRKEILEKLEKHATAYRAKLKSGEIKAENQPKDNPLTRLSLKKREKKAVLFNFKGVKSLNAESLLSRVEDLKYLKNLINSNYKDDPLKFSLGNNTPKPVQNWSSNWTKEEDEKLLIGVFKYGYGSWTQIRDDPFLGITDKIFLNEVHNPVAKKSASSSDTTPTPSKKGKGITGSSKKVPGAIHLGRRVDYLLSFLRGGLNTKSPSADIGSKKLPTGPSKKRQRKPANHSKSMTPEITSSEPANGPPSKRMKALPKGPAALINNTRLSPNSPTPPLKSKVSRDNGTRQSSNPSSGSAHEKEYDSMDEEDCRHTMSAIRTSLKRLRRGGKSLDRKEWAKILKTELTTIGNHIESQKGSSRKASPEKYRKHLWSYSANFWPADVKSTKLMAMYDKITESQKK

Sequence of Protein translocase subunit SecA (Escherichia coli (strain K12)) (P10408 whole entry): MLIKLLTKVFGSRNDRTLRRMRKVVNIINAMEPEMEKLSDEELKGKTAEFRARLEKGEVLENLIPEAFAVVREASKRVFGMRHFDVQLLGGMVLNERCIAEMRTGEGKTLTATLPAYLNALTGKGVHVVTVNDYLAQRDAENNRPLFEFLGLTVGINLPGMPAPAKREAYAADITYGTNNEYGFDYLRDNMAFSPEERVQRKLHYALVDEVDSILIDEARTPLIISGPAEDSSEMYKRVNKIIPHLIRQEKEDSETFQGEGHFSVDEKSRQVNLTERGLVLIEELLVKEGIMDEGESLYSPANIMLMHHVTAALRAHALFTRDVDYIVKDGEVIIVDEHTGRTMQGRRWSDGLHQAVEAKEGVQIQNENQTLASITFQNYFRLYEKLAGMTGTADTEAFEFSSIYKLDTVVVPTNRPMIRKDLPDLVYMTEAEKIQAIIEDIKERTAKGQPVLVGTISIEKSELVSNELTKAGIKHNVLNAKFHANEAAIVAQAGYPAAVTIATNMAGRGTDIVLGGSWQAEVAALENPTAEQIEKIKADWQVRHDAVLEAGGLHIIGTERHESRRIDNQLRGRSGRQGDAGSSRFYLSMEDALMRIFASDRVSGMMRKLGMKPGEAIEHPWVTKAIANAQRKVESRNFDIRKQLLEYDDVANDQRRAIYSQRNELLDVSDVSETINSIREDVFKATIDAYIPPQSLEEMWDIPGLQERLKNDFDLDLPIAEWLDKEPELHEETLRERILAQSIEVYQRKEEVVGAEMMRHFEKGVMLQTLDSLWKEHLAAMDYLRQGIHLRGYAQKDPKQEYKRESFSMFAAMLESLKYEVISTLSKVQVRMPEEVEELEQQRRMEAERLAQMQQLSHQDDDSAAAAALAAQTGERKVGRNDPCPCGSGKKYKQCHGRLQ
Sequence of Sialic acid-binding Ig-like lectin 9 (Homo sapiens) (Q9Y336 whole entry): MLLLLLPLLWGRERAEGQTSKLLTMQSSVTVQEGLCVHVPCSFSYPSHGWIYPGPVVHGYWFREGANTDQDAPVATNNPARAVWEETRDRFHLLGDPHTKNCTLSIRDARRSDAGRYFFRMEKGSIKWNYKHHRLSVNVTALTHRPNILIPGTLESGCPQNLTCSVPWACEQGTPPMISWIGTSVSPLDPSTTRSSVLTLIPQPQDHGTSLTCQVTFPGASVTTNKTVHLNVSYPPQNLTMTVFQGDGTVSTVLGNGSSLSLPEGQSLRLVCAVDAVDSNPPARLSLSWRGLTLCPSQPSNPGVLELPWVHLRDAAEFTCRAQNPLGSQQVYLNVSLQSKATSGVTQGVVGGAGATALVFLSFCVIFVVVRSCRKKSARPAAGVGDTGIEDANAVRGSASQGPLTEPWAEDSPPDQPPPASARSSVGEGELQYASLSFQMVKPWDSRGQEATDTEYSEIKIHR

Structure (SMILES) | Percent Effect [1] | Percent Effect [2] | Percent Effect [3] | Percent Effect (Trypanosoma cruzi) | Percent Effect [4] | Percent Effect [5] | Percent Effect (Homo sapiens) | Percent Effect [6] | Percent Effect [7] | Percent Effect [8]
COc1ccc(C[C@H]2CN(C(=O)c3ccncc3)CC[C@@H]2OC)cc1 | -3.87% | 11.7% | 0.155% | -6.57% | -11.4% | 6.61% | 11.4% | -2.9% | -2.5% | -10.3%
Cc1[nH]c2ccccc2c1-c1ccnc(NC[C@H](O)CO)n1 | -3.38% | 5.33% | -5% | -8.23% | -5.32% | 8.23% | 23.4% | -1.58% | -7.69% | -13.5%
CC(=O)N1CCCC1c1csc(Nc2cnccn2)n1 (stereo not given) | 0.761% | 9.33% | -8.01% | -5.33% | 2.21% | 11.8% | 20% | 3.17% | 10% | -25.7%
CC(C)N(Cc1cccc(F)c1)Cc1nc2c(cnn2C)c(=O)[nH]1 | -1.46% | 7.69% | 6.74% | 0.469% | 3.28% | 1.79% | 5.6% | 3.35% | 13.2% | -4.1%
Cc1nn(-c2ccccc2)c(C)c1CNC1CCc2ncnn2C1 (stereo not given) | -0.655% | 10.3% | 7.05% | 4.79% | 8.2% | 7.93% | -12.2% | 7.18% | 22.9% | -3.12%
CC(C)(C)C(O)CN1CCN(C(=O)c2cccc3[nH]ncc23)CC1 (stereo not given) | -8.1% | 20.5% | -18.1% | 4.41% | -0.41% | 20.4% | 1.83% | 3.35% | 22.9% | 22.1%
O=C(CSC1CCc2ccccc2NC1=O)NCCc1ccco1 (stereo not given) | -1.93% | 18.9% | 2.64% | 3.98% | 11.5% | 18% | 16.5% | 3.72% | 17.1% | -0.493%
COc1ccc(CNCc2ccnc(N3CCCCC3)c2)cc1OC | -2.73% | -2.56% | 3.59% | 4.22% | 2.87% | -1.62% | 25.8% | 3.35% | 1.21% | -2.92%
Cn1ncc2c1NC(=O)CC2c1ccc(O)cc1 (stereo not given) | -7.41% | 0% | -2.98% | -8.63% | -6.64% | 11.3% | 30.7% | 0.532% | 4.88% | -4.05%
COc1cc(N2CCCC(c3nccn3Cc3cscn3)C2)nc(N)n1 (stereo not given) | -4.57% | 5.41% | 16.6% | 6.89% | -22.7% | 15.1% | 25.7% | 6.92% | 14.6% | -3.5%
CC(C)n1ccnc1CN1CCCN(C(=O)c2nccnc2N)CC1 | -0.38% | 7.69% | -9.32% | 1.97% | 0% | 18.3% | 1.4% | 9.09% | 22.9% | -3.56%
CC(C)NC(=O)C(c1ccccc1)N1CCn2c(nnc2C2CC2)C1 (stereo not given) | -3.99% | 15.4% | -10.1% | 7.61% | -2.87% | 4.86% | 4.59% | 3.35% | 20.5% | -5.56%
Cc1nc(O)c2nnn(C[C@H]3CCCN3C(=O)C(C)(C)C)c2n1 | -2.69% | 12% | 5.82% | -2.37% | -1.33% | 7.88% | 12.7% | 5.29% | 10% | -20.8%
Cc1nn(C)c(N(C)C)c1CNCCCN(C)S(C)(=O)=O | -1.22% | 12.8% | -8.74% | -3.47% | 5.33% | 10.2% | 4.19% | 2.39% | 18.1% | -3.07%
NC(=O)C1CCC(NC(=O)COc2ccc(Cl)c(Cl)c2)CC1 (stereo not given) | -4.03% | 10.4% | 8.56% | 6.16% | -5.94% | 9.12% | 8.8% | 5.88% | 23.5% | -8.52%
CN(C)S(=O)(=O)N1CCCC(c2cccc(Cc3ccccc3)n2)C1 (stereo not given) | -0.482% | 6.67% | -7.39% | -6.31% | -5.31% | 14.4% | 58.5% | -5.29% | 0% | -8.36%
Cc1noc(C)c1CC(=O)OCC(=O)N1CCc2sccc2C1 | -3.42% | 18.7% | 0.304% | 0.201% | -3.99% | 14.3% | 12.1% | 6.84% | 23.1% | -8.07%
COc1cccc(-n2nnc(C(=O)N3CCN(C)CC3C)c2C)c1 (stereo not given) | 1.69% | 25.6% | -23.9% | 6.1% | -2.46% | 13.4% | 27.9% | 3.35% | 22.9% | 12.3%
Cc1cc(C)n(CC2CCCCN2C(=O)c2ccc3c(c2)OCO3)n1 (stereo not given) | -0.864% | 5.33% | -0.84% | -6.22% | 1.33% | 7.38% | 8.9% | 2.63% | 10.3% | -0.951%
Cc1ccc(C(=O)N2CCCC3(CCCC(=O)N3C)C2)cc1F (stereo not given) | -2.74% | 19.5% | -4.32% | -1.5% | 4.11% | 14.5% | 5.96% | 7.73% | 10% | -9.62%
Cc1cc(C)n2cc(CN3CCCC3Cn3nc(C)nc3C)nc2n1 (stereo not given) | -6.31% | -2.67% | 2.66% | 3.41% | 3.1% | 10.6% | 1.56% | 16.3% | 15.4% | -6.76%
CCc1nc(C2CCCN2C(=O)c2ccc3c(c2)nc(C)n3C)no1 (stereo not given) | -0.423% | -2.67% | 4.72% | -2.41% | 1.77% | 3.31% | 7.34% | 1.58% | 0% | -6.99%
NC(=O)C1(CCCc2cccnc2)CCCN(c2ncccn2)C1 (stereo not given) | -2.51% | 4% | 3.57% | -3.16% | 0.885% | 3.61% | 8.71% | 4.23% | 5% | -13%
CC(C)CN1CCC2(CCN(Cc3ccsc3)CC2)C1=O | -2.7% | 11.7% | 1.92% | 0.938% | 0.913% | 6.78% | -29.8% | 8.7% | 12.5% | 1.04%
